PubChem BioAssay (NCI)
“And” between values parts separate entries of the source, which are not always exact repeats. Identical values can stand only once. The panel holds about 83,000 compounds, 20% with a hit somewhere; the sample as a whole holds those more often.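 48-hour exposure, single concentration, 96-well plates; percent growth endpoint where 0 means no net growth. Active: below 10.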 Unmarked numbers belong to inactive results. The source made the active and inactive calls.

system: HL-60(TB) leukemia; test: NCI-60 one-dose screen, 48 h (100 = growth as untreated, 0 = no growth, -100 = all killed); settings: 10 µM unless noted

Row | SMILES | growth
1 | Cc1nc2sc(C(=O)Nc3cccc(Cl)c3C)c(N)c2cc1C(=O)c1ccccc1 | 5.28% (active)
2 | O=C(O)CNC1=C(Cl)C(=O)c2ccccc2C1=O | 122%
3 | COc1cc(Nc2ccnc3ccc(Br)cc23)cc(OC)c1OC | 24.8%
4 | O=c1oc2cc(OS(=O)(=O)c3ccccc3)c(Cl)cc2c2c1CCCCCC2 | 87.6%
5 | CC(=O)OCc1nc(C#N)c(N(C)C)o1 | 97.5%
6 | O=C1c2ccccc2C(=O)N1OCc1ccccc1 | 94.2%
7 | COc1ccc(-c2ccc(NNC(=O)c3ccc(F)cc3)nn2)cc1OC | 46.9%
8 | Nc1cc2ccccc2c(O)c1O | 4.42% (active)
9 | O=C(/C=C/c1ccc[nH]1)c1ccc(-n2ccc(C(F)(F)F)n2)cc1 | -18.4% (active)
10 | CCCOc1cc2ccccc2cc1C(=O)Nc1nc(NC)c2c(ccc3nccc32)[nH]1 | -55.2% (active)
11 | Cc1ccc(-n2c(=S)[nH]c3sc4c(c3c2=O)CCC(=O)C4)cc1 | 4.93% (active)
12 | O=C(CSC1CCc2ccccc21)N/N=C/c1ccccc1O (stereo not given) | -12% (active)
13 | Cc1nc(N)sc1-c1ccnc(Nc2ccc(N3CCOCC3)cc2)n1 | 43.9%
14 | C[C@]12C=CC(=O)C=C1CCC1C2[C@@H](O)C[C@@]2(C)C1CC[C@]2(O)C(=O)COC(=O)CCC(=O)O (stereo not given in full) | 104%
15 | COc1ccc(/C=C/c2nnc(/C=C/c3ccc(OC)c(OC)c3)o2)cc1OC | 12.1%
16 | Cc1ccc(C2=Nc3c(ccc4c(C)c(C)c(=O)oc34)OC2)cc1 | 98.3%
17 | CC(=O)c1cccc(OC(=O)c2ccccc2)c1 | 79.9%
18 | Cc1cc(OCc2ccc(C(F)(F)F)cc2)c2c(c1)C(=O)C=C(NCCN1CCCC1)C2=O | 96.6%
19 | O=C1N[C@@H]2NC(=[N+]3CCOCC3)N[C@@H]2N1 | 98%
20 | c1ccc(-c2nc(N3CCOCC3)c3c4c(sc3n2)CCCCCC4)nc1 | 68.4%

Row | SMILES | growth
21 | O=C(Nc1ccc(F)cc1F)c1cc(Br)ccc1O | -36.2% (active)
22 | CCOc1ccc2sc(NS(=O)(=O)c3ccc(N)cc3)nc2c1 | 94.7%
23 | COc1ccc(-c2csc(NC(=O)c3ccc(Cc4n[nH]c(=O)c5cccnc45)cc3)n2)cc1 | 104%
24 | CN1CCN(Cn2nc(-c3cc(F)c(Cl)cc3Cl)n(/N=C/c3ccc(N(C)C)cc3)c2=S)CC1 | 83.1%
25 | O=C(O)c1ccc(-n2cc(CNc3ccc(Cl)cc3)c(-c3ccccc3)n2)cc1 | 95%
26 | N#CC1C(C#N)C2c3ccccc3C=CN2C1C(=O)c1ccc(Br)cc1 (stereo not given) | 101%
27 | COc1ccc(C2=CC(c3ccc(OC)cc3Br)N3C=CSC3=N2)cc1 (stereo not given) | 61.4%
28 | O=C(N/N=C/c1cccnc1)c1ccccc1Nc1cccc(C(F)(F)F)c1 | 64.8%
29 | N#C/C(=C\c1ccc(-c2ccc(Br)cc2)o1)c1nc(-c2ccco2)cs1 | 89.3%
30 | O=S(=O)(Nc1ccc(Cl)cc1)c1ccc(-c2cnc(C3CC3)o2)cc1 | -36.7% (active)
31 | CCOC(=O)c1c2c(n3cccc(F)c13)C(=O)c1ncccc1C2=O | -25.8% (active)
32 | Fc1ccc(Nc2nc3nonc3nc2Nc2ccc(I)cc2)cc1 | -46.3% (active)
33 | Nc1c(C(=O)Nc2ccccc2C(F)(F)F)sc2nc3c(cc12)CCC3 | 86.8%
34 | CCOC(=O)c1c[nH]c2cc(OCC3CC3)c(OCC3CC3)cc2c1=O | 104%
35 | c1ccc(C(Nc2ccccn2)(c2ccccc2)c2ccccc2)cc1 | 90.4%
36 | O=C(NNc1ccc(-c2ccccc2)nn1)c1ccccc1 | 98.8%
37 | CC(=O)OCC1OC(OC(C)=O)C(OC(C)=O)C(OC(C)=O)C1OC(C)=O (stereo not given) | 120% and 101%
38 | CCOC(=O)/C=C/c1ccc(C(=O)OCC)[nH]1 | 51.2%
39 | Nc1ncnc2c1ncn2C1CC(O)C(CO)O1 (stereo not given) | 79.7% and 95.3%
40 | Oc1c(CN2CCCCC2)ccc2cccnc12 | 58.3% and 18.2%
